# Assay outcomes: PubChem BioAssay, several laboratories
# Sampled rows, rich in hits. Any-hit rate of the full collection: about 1.7%.
# PABP polyA inh: blocks human PABP binding to poly(A) RNA; P11940; fluorescence polarization; calls only at 35 µM; 290,000 tested, 1% active; AID 2014;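 note: calls also rest on retests at 20 µM and on dose response follow-up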
# EBV gp42 block: blocks Epstein-Barr virus glycoprotein 42 binding | inhibition, % (tested at 21.74 µM) | 220,000 tested, 0.42% active | AID 1085 | Fluorescence polarization binding assay, mP read-out; in the data active = inhibition above about 50%
# Target sequence (Q1HVG2 whole entry, looked up): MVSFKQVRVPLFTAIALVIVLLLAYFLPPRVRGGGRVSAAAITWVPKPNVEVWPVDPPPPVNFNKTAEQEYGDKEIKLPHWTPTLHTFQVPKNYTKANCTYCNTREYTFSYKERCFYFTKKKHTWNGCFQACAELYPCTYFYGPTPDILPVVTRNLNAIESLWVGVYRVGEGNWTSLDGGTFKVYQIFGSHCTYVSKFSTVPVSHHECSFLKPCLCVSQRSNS
# eIF4H inh: inhibitors of RNA binding by human eIF4H; Q15056; eIF4H fluorescence polarization binding assay; inhibition, % at 35 µM; 290,000 tested, 0.94% active; AID 2012;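 note: calls also rest on retests at 20 µM and on dose response follow-up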
# eIF4E-4G inh: eIF4E/eIF4G interaction inhibition in translation initiation; P63073+Q04637; 220,000 tested, 0.37% active; TR-FRET eIF4E-eIF4GI(517-606) binding, 2 h; AID 782; inhibition, % at 21.7 µM;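 active = inhibition above about 30%, limit read from the data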;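 note: 0% = full FRET control wells and 100% = background wells lacking eIF4GI fragment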
# MLLE-PAM2 inh: inhibitors of microRNA-mediated deadenylation, human PABP1 MLLE binding; inhibition, % at 20 µM; GST-MLLE / FITC-PAM2 fluorescence polarization; P11940; 360,000 tested, 0.36% active; in the data active = inhibition above about 35%, passing the limit was not always enough;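 note: plate controls were DMSO wells with GST-MLLE for no effect and wells lacking GST-MLLE protein for full effect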
# An asterisk follows results filed as active; i = inactive; ? = inconclusive; · = no result given; + = active, no number; [ ] = dose if it differs, or a comment. Unless noted, the rule behind the calls is not given here.
SMILES,PABP polyA inh,EBV gp42 block,eIF4H inh,eIF4E-4G inh,MLLE-PAM2 inh
C/C(=N\N=C1\NC(=O)C(CC(=O)Nc2ccc(Cl)cc2)S1)c1ccco1 (configuration not stated),+,0,50,6,10
COc1ccc(C(=O)N/C(=C\c2ccco2)C(=O)NCCN2CCOCC2)cc1,i,·,0,·,0
Cc1cc(NC(=O)c2ccc(F)c(S(=O)(=O)N3CCCCC3)c2)no1,i,·,-5,·,8
O=C(CCc1nnc(C2(c3ccc(Cl)cc3)CCC2)o1)N1CCCC(O)C1 (configuration not stated),i,·,-11,·,4
COc1ccccc1NS(=O)(=O)c1cc([N+](=O)[O-])ccc1N/N=C/c1sc(N2CCOCC2)nc1-c1ccccc1,+,-31,71*,-5,-157
CCC(Oc1ccccc1)C(=O)O/N=C(\N)c1ccc(OC)c(OC)c1 (configuration not stated),+,-7,+,1,-3
O=C(NC(=S)Nc1nc(-c2ccccc2)cs1)c1cncc(Br)c1,i,-24,-12,-3,45*
Cc1ccc(Sc2cnc(N)nc2C)cc1,+,10,+,0,2
CCOc1ccc2[nH]c(=O)c(CN(Cc3ccco3)Cc3nnnn3Cc3ccccc3)cc2c1,i,-15,2,-4,16
CCN(CC)c1ccc(N=Cc2c(C)[nH]c3ccccc23)cc1,i,8,9,32*[fluorescence artefact?],-15
O=C(Nc1cccc(Cl)c1)Nc1sccc1-c1nc2ccccc2s1,+,-19,79,1,-100
Cn1c(SCC(=O)NCc2ccco2)nnc1-c1ccccc1,i,-13,-2,-1,4
Cc1ccsc1C(=O)N1CCCC(CO)(Cc2ccccc2)C1 (configuration not stated),i,·,-4,·,8
COc1ccc(Cc2nnc(NC(=O)Cc3cccs3)s2)cc1OC,i,68*,2,37*,-13
COC(=O)C(C)N1C(=O)S/C(=C/c2cc(C)n(-c3ccccn3)c2C)C1=O (configuration not stated),+,-9,83*,3,-7
O=C(COC(=O)c1cc(Cl)ccc1Cl)Nc1ccc2[nH]c(=O)[nH]c2c1,·,·,·,·,-4
CN1CCN(C2=C(Cl)C(=O)C(c3cnc(N4CCCCC4)s3)=C(Cl)C2=O)CC1,i,-7,?,54*[fluorescence artefact?],19
COc1cc(C(=O)NC2=NCCS2)ccc1OCc1c(C)noc1C,i,-4,-5,2,42*
O=C(Nc1ccccc1N1CCOCC1)c1cc(-c2ccco2)nc2ccccc12,i,15,82*,5,8
Cn1nc([N+](=O)[O-])c(C(C#N)c2nc3ccccc3n2C)c(Cl)c1=O (configuration not stated),i,80*,?,0,65*
CCOc1ccc(S(=O)(=O)NCCC(=O)NCC2(N3CCCCC3)CCCCC2)cc1,+,·,94*,·,-7
CC(C)=CC(=O)OCC(=O)Nc1cccc([N+](=O)[O-])c1,i,-17,-2,2,9
C/C=C(\C)C(=O)NCCN1C2=NC[C@@H](Cc3ccccc3)N2C[C@@H]1Cc1ccc(OC)cc1,·,·,·,·,17
COc1ccc(NC(=O)CSc2ccc(NC(C)=O)cc2)cc1S(=O)(=O)N1CCOCC1,·,·,·,·,-18
COc1ccnc(CN(C)C(=O)C2CCC(=O)N(CCN(C)C)C2)c1 (configuration not stated),i,·,54*,·,-8
SMILES,PABP polyA inh,EBV gp42 block,eIF4H inh,eIF4E-4G inh,MLLE-PAM2 inh
Cc1ccc(C)c(S(=O)(=O)Nc2cc(SCC(=O)O)c(O)c3ccccc23)c1,i,-6,-4,34*[fluorescence artefact?],29
COc1ccc(C(C#N)=Cc2ccccc2OC)cc1,·,·,·,·,22
O=[N+]([O-])c1ccc(NCCCNS(=O)(=O)c2ccc(Cl)cc2)c(Cl)c1,i,-13,-6,-4,10
COc1cccc(NC(=O)CN(C)C(C)C(=O)NC(=O)NC2CCCCC2)c1 (configuration not stated),·,·,·,·,-4
CCN(C(=O)COC(=O)c1cc2c(s1)CCCCC2)C1CCS(=O)(=O)C1 (configuration not stated),i,·,57,·,5
Brc1ccc(-c2csc(/N=C/N3CCOCC3)n2)cc1,i,7,1,-1,3
CC1CCCN(C(=O)CN2CCC(c3nc4ccc(Cl)cc4[nH]3)CC2)C1 (configuration not stated),+,-18,91*,-1,5
CC(=O)Nc1ccc(SCCN2CC[C@@H](C(C)(C)C)CCC2=O)cc1,·,·,·,·,41*
CCCCn1c(=NC(=O)c2ccc3c(c2)OCO3)c(C#N)cc2c(=O)n3cccc(C)c3nc21,+,-10,81*,-21,-30
Cc1cccc(S(=O)(=O)NC(=O)C2(C)CCN2C(=O)Cc2ccc(Cl)cc2Cl)c1 (configuration not stated),·,·,·,·,-3
O=C(O)CCCCCN1C(=O)/C(=C/c2cn(-c3ccccc3)nc2-c2cccs2)SC1=S,·,·,·,·,-24
CC(=O)Nc1cccc(NC(=S)Nc2ccc(F)c(Cl)c2)c1,i,1,17,92*,25
COc1cc2cc(CN(Cc3nnnn3Cc3ccco3)C3CCCCC3)c(=O)[nH]c2cc1OC,+,-1,61*,2,13
COc1ccccc1CNCCS(=O)(=O)NN1CCOCC1,·,·,·,·,20
Fc1cccc2sc(Nc3nnc(-c4ccco4)o3)nc12,+,-9,61*,5,-1
CCN(CC)C(=O)COC(=O)c1cc(-c2ccco2)nc2ccccc12,+,52*,82*,34*,19
CCCNC(=O)C1(C)CCN(C(=O)c2cc(C(C)(C)C)nn2C)C1 (configuration not stated),·,·,·,·,22
CC(OC(=O)CCC(=O)N1CCN(S(=O)(=O)c2ccc3ccccc3c2)CC1)C(=O)NC(N)=O (configuration not stated),i,·,8,·,13
CCOc1ccccc1NC(=O)NNS(=O)(=O)c1cc(C)ccc1C,i,·,14,·,5
O=[N+]([O-])c1ccccc1/C=N\Nc1nccs1,i,·,-5,·,2
CCOCCCn1c(=N)c(S(=O)(=O)c2ccc(C)cc2)cc2c(=O)n3cc(C)ccc3nc21,i,·,?,·,40*
O=C(CCCN=C1NS(=O)(=O)c2ccccc21)OCC(=O)c1ccc(F)cc1,·,·,·,·,-28
O=C(C[n+]1cccc2ccccc21)c1ccc(Cl)cc1,+,·,71,·,-1
O=C(c1ccc(=O)oc1)N1CCOCC1,+,-4,88*,21,3
CCCn1c(=O)c2sccc2n2c(CCCC(=O)NCc3cccnc3)nnc12,i,·,-6,·,2
Cc1ccc(C(=O)NNC(=O)c2ccncc2)cc1C,i,·,-7,·,-1
COc1ccc(-c2ccc(-c3noc(-c4cccs4)n3)c(OC)n2)cc1,+,-46,29*,-34,-47
COc1cc(/C=C2\SC(=S)N(c3cccnc3)C2=O)ccc1O,i,15,71*,-6,-36
Nc1ncnc2oc(-c3ccco3)c(-c3ccco3)c12,+,45,104*,11,21
